# Hits are enriched below; roughly 2.3% of the tested compounds scored in any of these assays.
# M1 ag: human M1 muscarinic receptor agonists, primary screen, Fluo-8 calcium fluorescence, CHO-K1 cells, HTS. Muscarinic acetylcholine receptor M1 (Homo sapiens), P11229. CHO-K1 hM1, agonist mode; 0% DMSO, 100% acetylcholine EC100. activation, % at 3 µM. actives 0.33% (n = 360,000);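 active = activation above the run's mean compound activation plus 3 SD, cut at about 16% in these data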;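 note: peak over basal fluorescence ratio within a 140 s kinetic read after compound addition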
# Target sequence (P11229 whole entry, looked up): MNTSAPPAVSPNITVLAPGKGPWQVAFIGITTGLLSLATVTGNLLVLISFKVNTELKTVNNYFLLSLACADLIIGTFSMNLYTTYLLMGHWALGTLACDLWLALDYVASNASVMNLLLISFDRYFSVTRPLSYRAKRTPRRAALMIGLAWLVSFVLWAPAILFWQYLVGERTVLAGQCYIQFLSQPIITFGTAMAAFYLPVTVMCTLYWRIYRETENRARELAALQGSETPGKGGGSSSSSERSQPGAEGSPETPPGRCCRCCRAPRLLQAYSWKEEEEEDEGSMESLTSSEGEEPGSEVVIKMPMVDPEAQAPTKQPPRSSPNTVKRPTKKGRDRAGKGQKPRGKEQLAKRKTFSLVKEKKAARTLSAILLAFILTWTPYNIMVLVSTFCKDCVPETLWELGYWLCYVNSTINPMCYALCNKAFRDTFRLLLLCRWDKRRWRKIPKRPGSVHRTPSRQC
# CHRM1 PAM: human M1 muscarinic receptor positive allosteric modulators, primary screen, CHO-K1 cells, Fluo-8 calcium fluorescence, 1536-well. actives 0.088% (n = 360,000). activation, % at 3 µM. Muscarinic acetylcholine receptor M1 (Homo sapiens), P11229. CHO-K1 hM1, ACh EC20; 0% = ACh EC20, 100% = maximal ACh. AID 588819, 2011; in the data active = activation above about 19%, passing the limit was not always enough
# CHO-K1 Ca ag: counter-screen for M1 agonists: effect in parental CHO-K1 cells. Fluo-8 calcium fluorescence; scaled to maximal ATP response, vehicle zero. activation, % at 3 µM. actives 0.48% (n = 360,000); in the data active = activation above about 15%;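 note: untransfected CHO-K1 host cells lacking M1 receptor as counterscreen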
# CHO-K1 Ca antag: M1 antagonist counterscreen hit in parental CHO-K1 cells. AID 602250. ATP-induced calcium, Fluo-8 fluorescence. inhibition, % at 3 µM. actives 0.6% (n = 360,000);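 active = inhibition above a per-plate cutoff, the plate's mean sample inhibition plus 3 SD, cut at about 24% in these data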;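 note: 0% = DMSO plus EC80 ATP and 100% = DMSO alone without ATP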
# CHO-K1 Ca PAM: nonselective calcium activators in parental CHO-K1 cells, primary screen, counter-screen for M1 PAM project, cell-based, Fluo-8 calcium fluorescence, full deck, 1536-well; ATP EC20; 0% at ATP EC20, 100% at ATP max; activation, % at 3 µM; actives 0.02% (n = 360,000);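 active = activation above the run cutoff, the mean activation of all test compounds plus 3 SD, cut at about 40% in these data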;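 note: peak over basal fluorescence ratio in a 140 s read after ATP addition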
# M1 antag: human M1 muscarinic receptor antagonists, primary screen, CHO-K1 cells, Fluo-8 calcium fluorescence, 1536-well | Muscarinic acetylcholine receptor M1 (Homo sapiens), P11229 | CHO-K1 hM1, ACh EC80 antagonist | inhibition, % at 3 µM | actives 1.3% (n = 360,000) | AID 588852, 2011;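 active = percent inhibition above its own plate's cutoff, namely the mean of that plate's compound wells plus 3 SD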;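 note: peak over basal fluorescence ratio during 140 s after agonist addition; 0% = ACh EC80 plus DMSO and 100% = DMSO alone without agonist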
# The depositor's hits bear a star; . = not tested or not shown.
SMILES,M1 ag,CHRM1 PAM,CHO-K1 Ca ag,CHO-K1 Ca antag,CHO-K1 Ca PAM,M1 antag
CCN(CC)c1ccc(/C=N/NC(=O)c2cccc(N3CCCC3=O)c2)cc1,-8,3,1,-4,0,-6
Cc1ccc(NS(=O)(=O)c2ccc(C(=O)NCC(c3ccco3)N(C)C)cc2)cc1 (stereo unspecified),10,-8,26*,8,11,15
COC(=O)[C@]12CCCCC=C1N(CCC1=CCCCC1)C(=O)[C@H](CC(=O)N1CCCCC1)C2,.,.,5,-9,8,.
N#Cc1ccccc1S(=O)(=O)N1CCN(C(=O)[C@@H]2CCCN2C(=O)c2cccs2)CC1,-4,-10,0,8,-10,33*
COCCNC(=O)c1ccc(N2CC3CC(C2)c2cccc(=O)n2C3)c(NC(=O)c2ccccc2Br)c1 (stereo unspecified),22*,3,0,4,0,-8
CCCC(C)C(=O)Nc1ccc(S(=O)(=O)N2CCCC2)cc1 (stereo unspecified),-7,5,1,-10,18,-7
CCC(=O)c1ccc2c(c1)N(CCCN(C)C)c1ccccc1S2,-5,-25,1,-1,6,94*
CC(C)CSC1=NSC2=NC(=O)/C(=C\c3ccccc3)C(=N)N12,-3,-6,0,0,-14,15
COc1cc2c(cc1OC)C(C1C(=O)CCCC1=O)N(C(=O)CCl)CC2 (stereo unspecified),12,2,0,-18,16,-7
CCN(CC)CCN1C(=O)C(=O)/C(=C(/O)c2c(C)[nH]c(C(=O)OC)c2C)C1c1ccccc1OC (stereo unspecified),-2,0,0,31*,-7,8
CCC[C@@H](CN1CCC[C@H]1CN1C(N)=NC[C@H]1CC(C)C)N1C[C@@H]([C@H](C)CC)N(CCc2ccc(Cl)c(Cl)c2)C1=N,-11,-29,0,5,-10,38*
O=C(COc1ccc2c(-c3ccccc3)cc(=O)oc2c1)Nc1ccc(CCO)cc1,5,-11,18*,26*,-20,24
O=C1NC[C@H](CCCCN2CCN(CC3CCCCC3)C(=O)C2=O)N(CCc2ccccc2)C1=O,.,.,0,-4,1,.
CCC(NC(=O)c1cc(COc2cc(C)c(Cl)c(C)c2)on1)c1ccncc1 (stereo unspecified),13,5,17*,3,2,12
Cc1oc(C(C)(C)C)cc1C(=O)NCc1ccc2c(c1)OCO2,-2,2,4,-2,12,-7
CCOc1ccccc1NC(=S)N1CCN(c2cccc(OC)c2)CC1,1,7,17*,4,7,-10
CCc1nc2ccc(C(=O)NCC3CCCCC3)cn2c1N(C)Cc1nccs1,-5,0,2,9,-19,-7
O=C(CN1C2CCCC1CC(NC(=O)C1CCCCC1)C2)Nc1ccccc1 (stereo unspecified),-10,3,1,-12,9,-7
CN(C)c1nc2c(c(=O)[nH]c(=O)n2C)n1CCCc1ccccc1,-1,-1,1,0,-2,5
CSc1ccc(S(=O)(=O)Nc2ccc3c(c2)NC(=O)CC3)cc1,-9,-9,16*,14,2,6
O=C(COC(=O)C1CC2C=CC1C2)Nc1cccc(S(=O)(=O)N2CCCCCC2)c1 (stereo unspecified),-2,-12,16*,19,-5,17
Cc1ccc([C@@H]2CC(=O)[C@@H]3CN(S(=O)(=O)c4ccc(C)cc4)[C@H](c4ccccc4F)C[C@@H]3N2S(=O)(=O)c2ccc(C)cc2)cc1,13,13,0,15,7,2
COc1ccc(Cl)cc1Cn1c(C)c(C(=O)NCc2ccc(F)cc2)sc1=O,-8,-10,3,-7,22,-1
CC(=O)c1cccc(NS(=O)(=O)c2ccc(-c3cnc(C4CC4)o3)cc2)c1,4,-12,16*,12,1,32*
CC1=C(Sc2ccccn2)C(=O)NC(C)(C)C1,-2,0,0,27*,-6,4
O=C(NCCCN1CCCC1=O)Nc1ccc(Br)cc1Cl,-4,3,1,-2,-17,1

# Screens deposited in PubChem by The Scripps Research Institute Molecular Screening Center.
